Test [1] can be described thus: NCI Yeast Anticancer Drug Screen. Data for the rad50 strain (AID 155).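 Also: 0% = growth of vehicle-only cultures of the same strain.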 As to conditions: S. cerevisiae rad50 strain growth inhibition; at 50.0 µM; hits give high values. The essentials:
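A DNA repair-deficient yeast mutant serves as the test organism; compound-induced growth inhibition is calculated against vehicle-treated cells.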

Test [2] is described as follows: NCI Yeast Anticancer Drug Screen. Data for the mec2-1 strain (AID 157). As to conditions: S. cerevisiae mec2-1 strain, at 50.0 µM, hits give high values. The essentials:
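Cells of the genetically defined mec2-1 yeast strain are incubated with test compound. Inhibition of growth is calculated against vehicle-treated controls.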

Test [3] in a line: NCI Yeast Anticancer Drug Screen. Data for the sgs1 mgt1 strain (AID 161).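 Also: 0% = growth of cultures given vehicle only.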 The note with it: S. cerevisiae sgs1 mgt1 strain, at 50.0 µM, hits give high values. A digest of the protocol:
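Test agents were incubated with a DNA-repair-mutant yeast strain. Growth was then read and compared against vehicle-treated controls.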

A short description of test [4]: NCI Yeast Anticancer Drug Screen. Data for the cln2 rad14 strain (AID 165).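 Also: 0% = growth equal to vehicle treated cultures.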 As to conditions: S. cerevisiae cln2 rad14 strain, at 50.0 µM, hits give high values. The essentials: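 The screen exposed genetically defined yeast (cln2 rad14) to test compounds and scored growth inhibition relative to vehicle-treated controls.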
A short description of test [5]: NCI Yeast Anticancer Drug Screen. Data for the mlh1 rad18 strain (AID 175). The note with it: S. cerevisiae mlh1 rad18 strain growth inhibition; at 50.0 µM; hits give high values. A digest of the protocol:
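Compound-treated yeast growth, normalised to vehicle controls. Strain bears defined DNA repair mutations.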

Test [6] is described as follows: NCI Yeast Anticancer Drug Screen. Data for the bub3 strain (AID 167). As to conditions: S. cerevisiae bub3 mutant strain, at 50.0 µM, hits give high values. The essentials:
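Inhibition values come from growth of compound-treated mutant yeast normalised to vehicle-treated controls.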

This is part of a sample that, as a whole, favours compounds with a hit. Of some 79,000 tested, about 15% had one in any assay. Unmarked numbers belong to inactive results. The source made the active and inactive calls. Rule as the data show it: active = growth inhibition above about 70%; inactive = the rest. Where a SMILES comes first, the peptide text is derived from it. [ ]: non-standard residue; d: D form. The star is where a group is joined. Hyp = O=C(O)[CH]1C[CH](O)CN1; Cbz = O=C(OCc1ccccc1)*

As to `O=C(NCCc1ccccc1)c1ccc2ccccc2n1`, the growth inhibition in test [1] is 65.3%; in test [2], 53.3%; in test [3], 63.7%; in test [4], 52.1%; in test [5], 84.5% (active).
In the same order, the values of `N#CNC(N)=Nc1ccc(Cl)cc1` are 5.35%, 7.5%, -27.9%, 19.6% and -17.4%.
`OCCN(CCO)CCCNc1ccnc2cc(Cl)ccc12`: the growth inhibition in test [1] is -22.6%; in test [2], -2%; in test [3], -0.65%; in test [4] it was -39.9%; in test [5], 5.2%.
`CC1(C)S[C@@H]2[C@H](NC(=O)C3(N)CCCCC3)C(=O)N2[C@H]1C(=O)O`: the growth inhibition in test [1] is -11.8%; in test [2] it was -29.1%; in test [3], 7.85%; in test [4], -5.65%; in test [5], -11.8%.
With `CCCCCCCCCCCCCC(=O)OC`, the growth inhibition in test [1] was 27.6%; in test [2], 15.3%; in test [3], 16.5%; in test [4] it was -9.3%; in test [5], 31.4%.
`c1ccc(C(c2ccccc2)c2cc(-c3cc(C(c4ccccc4)c4ccccc4)[nH]n3)n[nH]2)cc1`: the growth inhibition in test [1] is -9.25%; in test [2], 21.4%; in test [3], -7.55%; in test [4] it was -28.6%; in test [5], 6.25%.
In the same order, the values of `O=C(O)Cn1cnc2c(=O)[nH]c(Nc3ccccc3)nc21` are 24.4%, 9.1%, 34.9%, 5.35% and -17.1%.
The like results for `O=CNn1cn[nH]c1=S` were, in that order, 1.9%, -2.65%, -17.6%, 4.25% and 6.95%.
As for `CC(=O)OC1CCC(OC(C)=O)[C@H]2[C@@H]1[C@@H]1S[C@H]2c2ccccc21` (stereo partly specified), the growth inhibition was 1% in test [1]; -1.55% in test [2]; -0.45% in test [3]; 11.1% in test [4]; -1.15% in test [5].
In the same order, the values of `CC1(C)C(CC(=O)O)CC1C(=O)O` (stereo unspecified) are 10.4%, -0.7%, -27.4%, 11.2% and -1.4%.
`CCCCCCCC/C=C\CCCCCCC(F)C(=O)O` (stereo unspecified): the growth inhibition is 25.4% in test [1]; 4.55% in test [2]; 16.2% in test [3]; 6.1% in test [4]; -43% in test [5].
The like results for `[B-]([C+]1CCCCC1)N1C=CC=CC1` were, in that order, 1.2%, 1.4%, 15.7%, -4.75% and -2.1%.
Consider `COC1(OC)CC(CCl)OC1(OC)OC` (stereo unspecified), for which the growth inhibition in test [1] was -2.45%; in test [2] it was 0.25%; in test [3], 12.7%; in test [4] it was 1.55%; in test [5] it was -4.5%.
The like results for `Fc1ccc(NC(=S)NCCN2CCCC2)cc1` were, in that order, 3.9%, 34.2%, 8.1%, 3.75% and -4.3%.
The like results for `CCOC(=O)CCC(C(=O)OCC)c1nc2ccccc2[nH]c1=O` (stereo unspecified) were, in that order, 12.6%, 11.9%, 12.6%, -2.75% and 14.2%.
In the same order, the values of `NC(=O)CNC(=O)C1CC(O)CN1C(=O)C1CCCN1C(=O)OCc1ccccc1` (stereo not drawn) (Cbz-Pro-[Hyp]-Gly-NH2; configuration not given here) are -3.9%, 1.1%, 1.55%, 4.15% and 2.2%.
`CC1CCC(CCBr)CC1` (stereo unspecified): the growth inhibition in test [1] is 5.8%; in test [2] it was -9.9%; in test [3] it was 5.15%; in test [4] it was -3.15%; in test [5], 2.25%.
The like results for `O=C1NC(=O)C(CCBr)N1` (stereo unspecified) were, in that order, -21.1%, -6.85%, -10.3%, -3.8% and 5.7%.
In the same order, the values of `CC(C)SC(=O)C[Si](C)(C)C` are -5.8%, 6.95%, -2.9%, -16.1% and -1.65%.
In the same order, the values of `NC(=O)CC(Nc1ncc2c(n1)-c1ccccc1OC2)C(=O)O` (stereo unspecified) are 37.6%, -16.4%, -10.5%, 9.95% and -53.8%.
On to `Cc1cc2c(cc1[N+](=O)[O-])OCCO2`, for which the growth inhibition in test [1] is 11.3%; in test [2], 3.9%; in test [3], 4.55%; in test [4], -15.5%; in test [5] it was 8.55%.
As to `COc1ccc(OC)c(C#N)c1C#N` (tested in a mixture with another compound), the growth inhibition in test [1] was -25.1%; in test [2], 5.9%; in test [3], -0.15%; in test [4], -41.5%; in test [6], -3.35%; in test [5], -6.75%.
With `NC(=O)Cc1c[nH]c2ccccc12`, the growth inhibition in test [1] is 39.7%; in test [2], -3.95%; in test [3] it was 14.3%; in test [4], -37.2%; in test [5], 48.6%.
The like results for `COc1ccc(/C=C/c2ccc3ccccc3n2)cc1` were, in that order, 3.3%, -20.6%, 1.65%, -46.1% and -16%.
The like results for `CN(C)CCOC(=O)C(C)(C)Sc1ccc(Cl)cc1` were, in that order, 11.1%, 23.3%, 26.4%, -5.35% and 25.5%.
In the same order, the values of `CC(=O)Oc1cc(N(C)C)ccc1SC(Cl)(Cl)Cl` are -14.7%, -17.9%, -12.1%, -61.6% and -25.6%.
Turning to `CN(N=O)c1c([N+](=O)[O-])cc2c(c1[N+](=O)[O-])Cc1ccccc1-2`, the growth inhibition in test [1] was 0.4%; in test [2] it was -4.3%; in test [3], -8.8%; in test [4], 17.6%; in test [5], 19.4%.
In the same order, the values of `CC(C)CC1=C(O)c2ccccc2C(=O)C1=O` are 11%, -9.7%, -1.45%, -1.6% and -2.4%.
In the same order, the values of `[O-]c1n[n+](Cc2ccc(Br)cc2)no1` are 6.95%, 15.2%, -4%, 1.2% and 28.3%.
In the same order, the values of `CCOc1nc(C)cc(C(=O)OC)c1C#N` are 18.4%, 15.7%, 19.6%, 17.4% and 2%.
For `CC1OC(OCC2COC(O)(Oc3c(-c4ccc(O)c(O)c4)oc4cc(O)cc(O)c4c3=O)C(O)C2O)C(O)C(O)C1O` (stereo unspecified), the growth inhibition is 20.1% in test [1]; -29.4% in test [2]; -15.8% in test [3]; 0.6% in test [4]; 13.9% in test [5].
The like results for `CCOC(=O)CN=NNc1ccccc1C(C)=O` were, in that order, 21.4%, 7.45%, 10.9%, -3.3% and 38.4%.
Consider `Nc1ncnc2c1ncn2CCOCC(O)CO` (stereo unspecified), for which the growth inhibition is -0.75% in test [1]; -4.3% in test [2]; -5.95% in test [3]; -15.4% in test [4]; -19.9% in test [5].
In the same order, the values of `NC(CCCO)C(=O)O` (stereo unspecified) are -21.1%, -6.7%, -24.1%, 8.6% and -26.1%.
In the same order, the values of `O=C(OCc1ccc([N+](=O)[O-])cc1)N1c2ccccc2[C@@]23O[C@]24CCC[C@H]3C#C/C=C\C#C[C@H]14` are 22.1%, 25.2%, 2.45%, -13.6% and -32.6%.
In the case of `Cc1ccc(NC(=O)CCC(NS(=O)(=O)c2ccc(C)cc2)C(=O)O)cc1` (stereo unspecified), the growth inhibition in test [1] is 26.4%; in test [2], 17.5%; in test [3], 25.6%; in test [4] it was 18.6%; in test [5] it was 42.1%.
In the same order, the values of `O=C(O)/C=C(\Br)C(=O)O` are 16.1%, -4.1%, -1%, -11.4% and 5.3%.
In the same order, the values of `O=c1[nH]c(=O)c2ncn(-c3ccc(Cl)cc3)c2[nH]1` are -7.35%, -20.9%, 7.1%, -37.5% and -8.3%.
Regarding `CC1=CC(=O)CC2(C)CCC(C(C)CC(=O)CC(C)C)CC12` (stereo unspecified), the growth inhibition in test [1] is 88.8% (active); in test [2], 91.3% (active); in test [3] it was 91% (active); in test [6], 88.8% (active); in test [5] it was 91.5% (active).
